Activity calls are given as the source filed them. How the source made its calls: active means hit-call score of the fitted dose curve at least 0.9, where 1 is the maximum; inactive means score below 0.9.
Assays:
[1] = read-out: Transforming growth factor beta 1 (TGFb1), TGFB1 (gene 7040); assay: BSK_KF3CT_TGFb1: BioMAP Diversity Plus: KF3CT Assay for Transforming growth factor beta 1 (TGFb1) Biomarker Activity (AID 2283072); details: primary human keratinocytes with fibroblasts; actives raise or lower the signal
Method in brief: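 Human keratinocyte/foreskin fibroblast co-culture; TGF-b1 measured by ELISA 24 h after dosing, fitted bidirectionally versus DMSO. Cytotoxicity checked in parallel cultures by total protein (SRB staining, 560 nm).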

[2] = read-out: C-C motif chemokine 2 (Homo sapiens) (UniProt P13500); assay: BSK_KF3CT_MCP1: BioMAP Diversity Plus: KF3CT Assay for Monocyte Chemoattractant Protein 1 (MCP1/CCL2) Biomarker Activity (AID 2283073); details: primary human keratinocytes with fibroblasts; actives raise or lower the signal
Method in brief: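 Human keratinocyte plus foreskin fibroblast primary co-culture exposed to chemical for 24 h. MCP-1 levels measured by ELISA. Bidirectional curve fitting relative to DMSO negative control as baseline.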

[3] = read-out: Matrix Metallopeptidase 9 (MMP9), MMP9 (gene 4318); assay: BSK_KF3CT_MMP9: BioMAP Diversity Plus: KF3CT Assay for Matrix Metallopeptidase 9 (MMP9) Biomarker Activity (AID 2283074); details: primary human keratinocytes with fibroblasts; actives raise or lower the signal;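 on AC50: MMP9 protein level quantified by ELISA in the co-culture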
Method in brief: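 Human keratinocyte and foreskin fibroblast co-culture exposed to chemicals for 24 h; MMP9 biomarker measured by ELISA, bidirectional fitting relative to DMSO; cytotoxicity tracked by SRB total protein staining in parallel cultures.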

[4] = read-out: urokinase plasminogen activator (uPA), PLAU (gene 5328); assay: BSK_KF3CT_uPA: BioMAP Diversity Plus: KF3CT Assay for urokinase plasminogen activator (uPA) Biomarker Activity (AID 2283075); details: primary human keratinocytes with fibroblasts; actives raise or lower the signal
Method in brief: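 Primary human keratinocyte/foreskin fibroblast co-culture exposed to chemical; uPA measured by ELISA at 24 h. Bidirectional fit versus DMSO, with parallel SRB total-protein staining for cytotoxicity.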

CD40, CD40 (gene 958) [5] = assay: BSK_LPS_CD40: BioMAP Diversity Plus: LPS Assay for CD40 Biomarker Activity (AID 2283076); details: primary human HUVEC with PBMC; actives raise or lower the signal
Method in brief: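 Primary human umbilical vein endothelial cells co-cultured with peripheral blood mononuclear cells, LPS-stimulated, were dosed with chemical and read 24 h later. CD40 levels were measured by ELISA and fitted bidirectionally against DMSO as negative control and baseline.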

[6] = read-out: E-selectin (Homo sapiens) (UniProt P16581); assay: BSK_LPS_Eselectin: BioMAP Diversity Plus: LPS Assay for Eselectin Biomarker Activity (AID 2283077); details: primary human HUVEC with PBMC; actives raise or lower the signal
Method in brief: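 Human umbilical vein endothelial cells co-cultured with peripheral blood mononuclear cells under LPS stimulation; E-selectin measured by ELISA 24 h after chemical dosing. Activity fitted bidirectionally against DMSO as negative control and baseline.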

[7] = read-out: Interleukin-8 (IL8), CXCL8 (gene 3576); assay: BSK_LPS_IL8: BioMAP Diversity Plus: LPS Assay for Interleukin-8 (IL8) Biomarker Activity (AID 2283078); details: primary human HUVEC with PBMC; actives raise or lower the signal
Method in brief: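 Human umbilical vein endothelial cells co-cultured with PBMC were stimulated with LPS; IL-8 levels were measured by ELISA 24 h after chemical dosing. Activity was fitted bidirectionally against DMSO as negative control and baseline.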

[8] = read-out: Monocyte Chemoattractant Protein-1 (MCP1), CCL2 (gene 6347); assay: BSK_LPS_MCP1: BioMAP Diversity Plus: LPS Assay for Monocyte Chemoattractant Protein-1 (MCP1) Biomarker Activity (AID 2283081); details: primary human HUVEC with PBMC; actives raise or lower the signal
Method in brief: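 HUVEC plus PBMC co-culture (human primary cells, LPS system) exposed to test chemical for 24 h; MCP-1 measured by ELISA. Bidirectional curve fitting against DMSO baseline; parallel SRB total-protein staining flags overt cytotoxicity.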

[9] = BSK_LPS_PGE2: BioMAP Diversity Plus: LPS Assay for Prostaglandin E2 (PGE2) Biomarker Activity (AID 2283082); details: primary human HUVEC with PBMC; actives raise or lower the signal
Method in brief: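 HUVEC plus human PBMC co-culture stimulated with LPS; secreted PGE2 quantified by ELISA 24 h after chemical dosing. Activity fitted bidirectionally against DMSO baseline; parallel SRB staining (0.1% SRB after 10% TCA fixation, 560 nm) flags overt cytotoxicity.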

[10] = read-out: Tissue Factor, F3 (gene 2152); assay: BSK_LPS_TissueFactor: BioMAP Diversity Plus: LPS Assay for Tissue Factor Biomarker Activity (AID 2283084); details: primary human HUVEC with PBMC; actives raise or lower the signal
Method in brief: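 Human umbilical vein endothelial cells co-cultured with peripheral blood mononuclear cells were dosed and stimulated with LPS. Cell-surface CD142 was quantified by ELISA at 24 h. Activity was fitted bidirectionally against DMSO baseline.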

[11] = read-out: Tumor necrosis factor (Homo sapiens) (UniProt P01375); assay: BSK_LPS_TNFa: BioMAP Diversity Plus: LPS Assay for Tumour Necrosis Factor alpha (TNFa) Biomarker Activity (AID 2283085); details: primary human HUVEC with PBMC; actives raise or lower the signal
Method in brief: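 Human umbilical vein endothelial cells co-cultured with PBMC and stimulated with LPS. TNFa was measured by ELISA 24 h after chemical dosing, fitted bidirectionally relative to DMSO.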

[12] = read-out: Vascular cell adhesion molecule 1 (VCAM1), VCAM1 (gene 7412); assay: BSK_LPS_VCAM1: BioMAP Diversity Plus: LPS Assay for Vascular cell adhesion molecule 1 (VCAM1) Biomarker Activity (AID 2283086); details: primary human HUVEC with PBMC; actives raise or lower the signal
Method in brief: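 Human umbilical vein endothelial cells co-cultured with PBMC and stimulated with LPS; VCAM-1 measured by ELISA 24 h after dosing. Bidirectional curve fitting against DMSO baseline; cytotoxicity tracked in parallel by SRB total-protein staining.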

CD38, CD38 (gene 952) = assay: BSK_SAg_CD38: BioMAP Diversity Plus: SAg Assay for CD38 Biomarker Activity (AID 2283087); details: primary human HUVEC with PBMC; actives raise or lower the signal
Method in brief: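 Human HUVEC plus PBMC co-culture stimulated with superantigen; CD38 measured by ELISA 24 h after chemical dosing. Fluorescence read-out, bidirectional fit against DMSO; cytotoxicity tracked in parallel by SRB and Alamar Blue.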

[13] = read-out: Monocyte Chemoattractant Protein-1 (MCP1), CCL2 (gene 6347); assay: BSK_SAg_MCP1: BioMAP Diversity Plus: SAg Assay for Monocyte Chemoattractant Protein-1 (MCP1) Biomarker Activity (AID 2283090); details: primary human HUVEC with PBMC; actives raise or lower the signal
Method in brief: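 MCP-1 levels in the endothelial–PBMC SAg co-culture were quantified by ELISA at 24 h post-dosing; both increases and decreases versus DMSO scored. Cytotoxicity monitored by SRB total protein in parallel cultures.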

CD40, CD40 (gene 958) [14] = assay: BSK_SAg_CD40: BioMAP Diversity Plus: SAg Assay for CD40 Biomarker Activity (AID 2283088); details: primary human HUVEC with PBMC; actives raise or lower the signal
Method in brief: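 Human umbilical vein endothelial cells co-cultured with PBMC; CD40 levels measured by ELISA with fluorescence read-out 24 h after chemical dosing. Gain or loss of signal fitted bidirectionally against DMSO baseline.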

[15] = read-out: Interleukin-1 alpha (IL1a), IL1A (gene 3552); assay: BSK_LPS_IL1a: BioMAP Diversity Plus: LPS Assay for Interleukin-1 alpha (IL1a) Biomarker Activity (AID 2283080); details: primary human HUVEC with PBMC; actives raise or lower the signal
Method in brief: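 Human umbilical vein endothelial cells co-cultured with peripheral blood mononuclear cells were LPS-stimulated and exposed to test chemicals for 24 h. IL-1 alpha was quantified by ELISA, with bidirectional curve fitting against DMSO as the negative control and baseline.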

CD69, CD69 (gene 969) = assay: BSK_SAg_CD69: BioMAP Diversity Plus: SAg Assay for CD69 Biomarker Activity (AID 2283089); details: primary human HUVEC with PBMC; actives raise or lower the signal;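 on AC50: cell surface CD69 protein quantified by ELISA with fluorescence detection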
Method in brief: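 Endothelial/PBMC co-culture; chemical added; 24 h incubation; CD69 ELISA with fluorescence detection; bidirectional fit vs DMSO.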

[16] = BSK_LPS_SRB: Viability Assessment in the BioMAP Diversity Plus: LPS Assay (AID 2283079); details: primary human HUVEC with PBMC;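 further: total protein by sulforhodamine B absorbance as a cytotoxicity measure; measured one day after compound addition; fitted in both directions against DMSO so loss or gain of signal counts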
Method in brief: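 Human umbilical vein endothelial cells co-cultured with PBMC (LPS system) were dosed for 24 h. Total protein was stained with 0.1% sulforhodamine B after 10% TCA fixation, read at 560 nm, and fitted bidirectionally against DMSO baseline.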

[17] = read-out: Macrophage colony-stimulating factor (MCSF), CSF1 (gene 1435); assay: BSK_LPS_MCSF: BioMAP Diversity Plus: LPS Assay for Macrophage colony-stimulating factor (MCSF) Biomarker Activity (AID 2283083); details: primary human HUVEC with PBMC; actives raise or lower the signal
Method in brief: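 Human umbilical vein endothelial cells co-cultured with peripheral blood mononuclear cells were exposed to compound for 24 h. M-CSF levels were measured by ELISA, and bidirectional curve fitting used DMSO as the negative control and baseline.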

[18] = read-out: E-selectin (Homo sapiens) (UniProt P16581); assay: BSK_SAg_Eselectin: BioMAP Diversity Plus: SAg Assay for Eselectin Biomarker Activity (AID 2283091); details: primary human HUVEC with PBMC; actives raise or lower the signal
Method in brief: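 HUVEC co-cultured with PBMC, compound dosed then read at 24 h; E-selectin measured by ELISA. Activity fitted bidirectionally against DMSO as negative control and baseline.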

Measured: AC50

Chain of E-selectin (Homo sapiens) (P16581 whole entry, looked up): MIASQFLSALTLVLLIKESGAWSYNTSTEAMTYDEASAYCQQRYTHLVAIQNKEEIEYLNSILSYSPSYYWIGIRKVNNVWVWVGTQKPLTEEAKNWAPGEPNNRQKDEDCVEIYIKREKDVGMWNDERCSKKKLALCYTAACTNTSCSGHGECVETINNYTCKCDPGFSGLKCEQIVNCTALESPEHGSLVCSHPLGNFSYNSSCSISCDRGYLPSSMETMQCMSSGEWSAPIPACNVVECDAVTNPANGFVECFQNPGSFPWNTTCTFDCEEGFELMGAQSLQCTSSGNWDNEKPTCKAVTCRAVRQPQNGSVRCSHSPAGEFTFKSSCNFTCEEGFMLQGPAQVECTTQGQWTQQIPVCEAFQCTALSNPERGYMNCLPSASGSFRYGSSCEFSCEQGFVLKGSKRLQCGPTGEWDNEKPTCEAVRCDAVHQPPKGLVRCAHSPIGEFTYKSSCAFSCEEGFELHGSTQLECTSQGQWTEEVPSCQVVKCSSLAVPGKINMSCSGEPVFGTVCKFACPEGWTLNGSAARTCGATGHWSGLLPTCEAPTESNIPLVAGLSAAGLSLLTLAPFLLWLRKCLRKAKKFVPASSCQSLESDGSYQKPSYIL
Chain of Tumor necrosis factor (Homo sapiens) (P01375 whole entry, looked up): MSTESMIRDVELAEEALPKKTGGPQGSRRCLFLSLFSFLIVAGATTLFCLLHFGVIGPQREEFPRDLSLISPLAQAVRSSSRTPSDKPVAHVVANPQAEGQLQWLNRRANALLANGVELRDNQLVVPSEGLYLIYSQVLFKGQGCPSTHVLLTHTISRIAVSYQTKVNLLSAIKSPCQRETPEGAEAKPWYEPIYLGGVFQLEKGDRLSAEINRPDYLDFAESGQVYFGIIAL

CC(C=O)Cc1ccc(C(C)(C)C)cc1 (centres undefined)
active: [3] 36.7 µM | [4] 31 µM | CD40, CD40 (gene 958) [5] 27.2 µM | [6] 31.4 µM
not listed: CD40, CD40 (gene 958) [14] | [15] | CD69, CD69 (gene 969) | [16] | [17] | [18]
inactive: all other assays above

CC(C)(C)CC(C)(C)c1ccc(OCCOCC[N+](C)(C)Cc2ccccc2)cc1
inactive: [9]
active: [1] 3.38 µM | [2] 8.05 µM | [3] 5 µM | [4] 5 µM | CD40, CD40 (gene 958) [5] 7.8 µM | [6] 7.56 µM | [7] 6.61 µM | [10] 9.04 µM | [11] 8.89 µM | [12] 9.18 µM | CD38, CD38 (gene 952) 5 µM | CD40, CD40 (gene 958) [14] 5 µM | [13] 5 µM

C=C(C)C(=O)OCC(CC)(COC(=O)C(=C)C)COC(=O)C(=C)C
active: [12] 19.7 µM
not listed: [8] | CD40, CD40 (gene 958) [14] | [16] | [17] | [18]
inactive: all other assays above

CCCCCCCCCCCCCCCC(=O)OC/C=C(C)/C=C/C=C(C)/C=C/C1=C(C)CCCC1(C)C
active: [1] 0.0644 µM | [3] 0.125 µM | [12] 20 µM | CD38, CD38 (gene 952) 3.97 µM
not listed: [8] | [15] | CD69, CD69 (gene 969) | [17] | [18]
inactive: all other assays above

CN(C)C(=S)SC(=S)N(C)C
active: [12] 19.9 µM | CD38, CD38 (gene 952) 26.7 µM
not listed: [8] | CD40, CD40 (gene 958) [14] | [15] | CD69, CD69 (gene 969)
inactive: all other assays above

CS(=O)(=O)OCCCCOS(C)(=O)=O
not listed: [8] | [15] | CD69, CD69 (gene 969) | [16] | [17] | [18]
inactive: all other assays above

CC(C)(N=C=O)c1cccc(C(C)(C)N=C=O)c1
not listed: [8] | CD40, CD40 (gene 958) [14] | [15] | [16] | [17] | [18]
inactive: all other assays above

c1ccc(Oc2ccccc2)cc1
active: [1] 20 µM | [2] 30.7 µM | [3] 20 µM | [4] 20 µM
not listed: [8] | [15] | CD69, CD69 (gene 969) | [16]
inactive: all other assays above

CCCCN(CCCC)C(=O)N(CCCC)CCCC
active: [1] 5.42 µM | [2] 4.75 µM | [3] 10.3 µM | [4] 7.68 µM | CD40, CD40 (gene 958) [5] 20 µM | [6] 20 µM | [10] 20 µM | [11] 9.7 µM | [12] 24.7 µM | CD69, CD69 (gene 969) 11.2 µM | [13] 20 µM
inactive: [7] | [9] | CD38, CD38 (gene 952)

CS(=O)(=O)c1ccc(C2=C(c3ccccc3)C(=O)OC2)cc1
not listed: [8] | CD40, CD40 (gene 958) [14] | CD69, CD69 (gene 969) | [16] | [17] | [18]
inactive: all other assays above

CSCCC=O
not listed: [8] | CD40, CD40 (gene 958) [14] | [15] | CD69, CD69 (gene 969) | [16] | [17] | [18]
inactive: all other assays above

Source: PubChem BioAssay (EPA / NIEHS)
